Data from PubChem BioAssay (NCI).
About 83,000 compounds went through this panel and 20% of them were active in at least one assay; those are over-represented in the sample as a whole.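 Negative percent growth values reflect cell death: -40 means 40% of the cells present at the start died, and -100 means all died.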 Unmarked numbers belong to inactive results. The source made the active and inactive calls. The calls were made as follows: active = growth percent below 10; inactive = the rest.

Tests used:
Test in all cases: NCI-60 one-dose screen, 48 h (100 = growth as untreated, 0 = no growth, -100 = all killed)
Conditions in all cases: 10 µM unless noted
HCT-15 colon = tested on: HCT-15 colon
HT29 colon = tested on: HT29 colon
SNB-75 CNS = tested on: SNB-75 CNS
SNB-19 CNS = tested on: SNB-19 CNS
U251 CNS = tested on: U251 CNS
PC-3 prostate = tested on: PC-3 prostate
SK-MEL-5 melanoma = tested on: SK-MEL-5 melanoma
LOX IMVI melanoma = tested on: LOX IMVI melanoma
SK-MEL-28 melanoma = tested on: SK-MEL-28 melanoma
UACC-62 melanoma = tested on: UACC-62 melanoma

| SMILES | growth (HCT-15 colon) | growth (HT29 colon) | growth (SNB-75 CNS) | growth (SNB-19 CNS) | growth (U251 CNS) | growth (PC-3 prostate) | growth (SK-MEL-5 melanoma) | growth (LOX IMVI melanoma) | growth (SK-MEL-28 melanoma) | growth (UACC-62 melanoma) |
| --- | --- | --- | --- | --- | --- | --- | --- | --- | --- | --- |
| COCCOC1=C(Cl)C(=O)c2ccccc2C1=O | 13% | 99% | 8.63% (active) | 88.4% | 8.18% (active) | 18.7% | -7.27% (active) | 22.1% | 13.7% |  |
| O=C1NC(=O)C2(CCCC2C(=O)O)N1 (configuration not stated) | 99.1% | 108% | 83.4% | 106% | 96.7% | 92.6% | 110% | 91.1% | 110% | 103% |
| Cc1ccc(S(=O)(=O)c2ccc3[nH]c(=O)[nH]c(=O)c3c2)cc1 | 103% | 107% | 92.4% | 94.3% | 95.1% | 86.2% | 103% | 101% | 114% |  |
| c1ccc2cc(-c3n(Cc4ccc5ccccc5n4)c4ccccc4[n+]3Cc3ccc4ccccc4n3)ccc2c1 | 18.8% | -31.7% (active) | -32.8% (active) | 6.22% (active) | -7.46% (active) | 0.461% (active) | -96% (active) | -85.8% (active) | -24.2% (active) | -60.6% (active) |
| O=C1C(OCCOc2ccccc2)=C(OCCOc2ccccc2)C(=O)c2ccccc21 | 26.7% | 107% | 69.4% | 57.6% | 18.9% | 44.4% | 13.6% | 22.6% | 93.5% |  |
| CC1CCCCN1S(=O)(=O)c1ccc(CN=C=S)cc1 (configuration not stated) | 19.2% | 50.5% | 69.3% | 77.9% | 68.8% | 74.4% | 91.5% | 3.54% (active) | 88.5% | 84.5% |
| COC(=O)CCC(=O)c1ccccc1 | 102% | 105% | 117% | 102% | 100% | 117% | 130% |  | 108% | 104% |
| CC(=O)OC[C@]1(C)C=C2C(=O)[C@](C)(O)C3(CC3)C(C)=C2[C@H]1OC(C)=O | 72.9% | 69.9% | 56.5% | 83% | 79.5% | 88.1% | 87.8% | 78.3% | 109% | 103% |
| Cc1ccc(C)c2c1sc1nc3nc4sc5ccccc5n4c(=N)c3c(=O)n12 | 102% | 104% | 73.7% | 89.4% | 107% | 71.5% | 94.6% | 92.6% | 110% |  |
| CC(C)N1CCN(c2ccc(OC[C@H]3CO[C@](Cn4cncn4)(c4ccc(Cl)cc4Cl)O3)cc2)CC1 | 62.3% | 21.5% | 89.7% | 97.7% | 73.8% | 73.9% | 47.9% | 86.5% | 63.2% | 71.6% |
| COC(=O)c1c2c(c(C)[n+]([O-])c1C)C(=O)C=C(NCc1cccc(OC)c1)C2=O | -74.8% (active) | 2.57% (active) | -97.7% (active) | -88.4% (active) | -39.3% (active) | -2.04% (active) | -97.2% (active) | -79.7% (active) | -22.3% (active) | -68.1% (active) |
| Cc1nc(NN)c([N+](=O)[O-])c(NN)n1 | 105% | 108% | 114% | 109% | 102% | 104% | 99.4% | 111% | 108% | 97.3% |
| Cc1cc(=O)[nH]n1-c1cc(Cl)ccc1N | 92.4% | 102% | 88.4% | 112% | 108% | 106% | 112% | 94.7% | 115% |  |
| COc1ccc(-c2nn(-c3ccc(NC(=O)c4ccc(Cl)c(Cl)c4)cc3)cc2-c2ccncc2)cc1Cl | -1.71% (active) | -27.7% (active) | 59.4% | 56.7% | 25% | 26.7% | 5.09% (active) |  | 65.8% | 24.5% |
| C[C@]1(CO)C[C@@H](O)C[C@]2(C)[C@@H]1CC[C@@]13C[C@@H]4[C@@H](C[C@H]12)[C@]4(C)C3 | 103% | 105% | 88.9% | 95.7% | 104% | 99% | 99% | 107% | 103% | 94.1% |
| CCCCCCCC/C=C\CCCCCCCCOc1cccc(CC(=O)NCC[N+]2(C)CCCCC2)c1 | 102% | 27% | 50.7% | 56.7% | 51.6% | 22.1% | 89.4% | 74.5% | 98.7% | 70.1% |
| CCN(CC)CCCNc1ccc(C)c2sc3ccccc3c(=O)c12 | -13.3% (active) | -24.2% (active) | 47.1% | 46.7% | 15.4% | 22.7% | -99.4% (active) | -93.4% (active) | -80% (active) | -49.2% (active) |
| O=c1c2cc(F)ccc2oc2c(NCCNCCO)nc3ccccc3c12 | 28.1% | 16.7% | 50.2% | 45.1% | 36.1% | 38.6% | 61.6% | 13.8% | 50.2% |  |
| Cc1nn(CC(=O)O)c2c1C(=O)CC(C)(C)C2 | 102% | 108% | 86.8% | 103% | 119% | 102% | 115% | 107% | 105% | 91% |
| COc1ccc(NC(=O)c2ccc3c(c2)nc(-c2ccc(Cl)cc2)n3-c2cc(C(C)(C)C)[nH]n2)cc1 | 82.6% | 116% | 77.8% | 82.6% | 83.3% | 68.1% | 70.7% |  | 95.4% | 79.6% |
| CCOC(=O)c1cnn(CC(O)c2ccc(F)cc2)c1NC(=O)Nc1ccccc1F (configuration not stated) | 103% | 117% | 82.2% | 98.3% | 97.8% | 81.5% | 75.9% | 101% | 101% | 73.8% |
| COc1ccc(/C=C(\C#N)c2cc3ccccc3n2C)cc1 | 23.9% | 9.49% (active) | 1.11% (active) | 32.8% | 15.9% | 38.8% | 23.2% | 39.4% | 62.1% | 38.3% |
| NC(=S)N/N=C1\c2ccccc2-c2c(F)c(F)c(F)c(F)c21 | 62.8% | 52.8% | 95.7% | 89% | 63.9% | 80.3% | 102% | 86.6% | 113% |  |
| COc1cc(CNCCN2C(=O)c3ccc4c5c(ccc(c35)C2=O)C(=O)N(CCNCc2cc(OC)c(OC)c(OC)c2)C4=O)cc(OC)c1OC | -66.2% (active) | -52.3% (active) | -98% (active) | -79.8% (active) | -68.1% (active) | -73.1% (active) | -87.7% (active) | -99% (active) | -89.3% (active) | -92.4% (active) |
| COc1ccc(/C=C/C(=O)N2CCC(O)CC2)cc1OC1CCCC1 | 102% | 102% | 90.2% | 95.7% | 93% | 96.5% | 99.3% | 95.3% | 115% | 97.9% |
| Nc1cc(Br)c(-c2nnc(CCC(=O)c3nc4ccccc4[nH]3)o2)c(Br)c1 | 104% | 84.1% | 58.9% | 85.5% | 68.2% | 74.9% | 47.7% | 44.7% | 65.4% |  |
| CCCCOC(=O)C1OC(Oc2ccc3c(C)cc(=O)oc3c2)[C@@H](OC(C)=O)C(OC(C)=O)C1OC(C)=O (some centres not stated) | 99.2% | 104% | 86.3% | 99.1% | 100% | 104% | 101% | 94.5% | 108% |  |
| Cc1ccc(S(=O)(=O)N2C/C(=C\c3cc(F)cc(F)c3)C(=O)/C(=C/c3cc(F)cc(F)c3)C2)cc1 | -31.6% (active) | -48.7% (active) | -41.6% (active) | -61.7% (active) | -97.9% (active) | -60.3% (active) | -59.6% (active) | -94.5% (active) | -80.1% (active) |  |
